From PubChem BioAssay AID1851 (National Center for Advancing Translational Sciences (NCATS), 2009) come the findings set out here.

Molecules are shown by their SMILES. Screen size: about 16,000 compounds; about 2,600 (16%) were called active. Another 20% or so got no clear call; they are omitted. This is one part of a sample in which actives are shown more often than they occur. Values without a mark were called inactive. Calls come from the whole dose curve; as a rule, active = well fitted curve in the direction sought with a large enough effect; inconclusive = small, poorly fitted or top-dose-only effect, or effect the other way; inactive = no such curve, though single readings can be large or run the other way.

A word on the AC50: it is the concentration giving half of the maximal activity seen.
% is set by controls: 0 for no effect and ±100 for the full control effect.

The target in the experiment is Cytochrome P450 2D6 (Homo sapiens) (UniProt P10635). The experiment in a line: Cytochrome panel assay with activity outcomes. To be noted: recombinant CYP, pro-luciferin dealkylation, luminescence, p450-cyp2d6; series mostly up to 57.1 µM; activity, negative = inhibition: at the top concentration.
Cytochrome P450 2D6 (Homo sapiens), sequence (P10635 whole entry, looked up): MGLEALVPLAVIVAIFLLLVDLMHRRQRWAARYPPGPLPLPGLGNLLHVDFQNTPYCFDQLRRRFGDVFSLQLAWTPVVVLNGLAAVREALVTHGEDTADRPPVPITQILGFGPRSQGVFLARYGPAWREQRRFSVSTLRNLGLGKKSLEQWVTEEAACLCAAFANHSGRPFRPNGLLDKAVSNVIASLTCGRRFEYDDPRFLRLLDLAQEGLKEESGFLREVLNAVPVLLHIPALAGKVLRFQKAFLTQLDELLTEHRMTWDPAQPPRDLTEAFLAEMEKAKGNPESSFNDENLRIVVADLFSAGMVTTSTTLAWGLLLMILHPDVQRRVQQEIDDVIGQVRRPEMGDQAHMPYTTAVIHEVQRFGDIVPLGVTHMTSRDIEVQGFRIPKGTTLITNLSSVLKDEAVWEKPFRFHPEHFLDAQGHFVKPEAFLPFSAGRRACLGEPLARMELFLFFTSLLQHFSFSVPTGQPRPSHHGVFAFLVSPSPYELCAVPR
As for `CN(C)CS/C(N)=N/[C@H](O)C(Cl)(Cl)Cl`, the activity, negative = inhibition is -6.69% [at 11.4 µM]. Consider `CC[C@H](C)C(=O)O[C@@H]1[C@H](O)[C@@H]2[C@H](CN3C[C@@H](C)CC[C@@H]3[C@@]2(C)O)[C@@H]2C[C@@]34O[C@@]5(O)[C@@H](OC(=O)[C@](C)(O)CC)CC[C@@]3(C)[C@H]5[C@H](OC(C)=O)[C@@H](OC(C)=O)[C@H]4[C@]12O`, for which the “activity, negative = inhibition” value was 9.64% [at 25.6 µM]. For `Cc1ccc(CCN2CC(C(=O)N3CCC4(CC3)OCCO4)CC2=O)cc1` (stereo not given), the “activity, negative = inhibition” value was 5.9%. As for `COC(=O)C(O)(c1c(C)[nH]c2ccccc12)C(F)(F)F` (stereo not given), the “activity, negative = inhibition” value was -14.7%. Turning to `CCOC(=O)N1CCC(NC(=O)CCc2nc(C3=CCN(C)CC3)no2)CC1`, the “activity, negative = inhibition” value was 1.28%. The same measure, in the same setting: under `C[C@@]12CC[C@H](O)C[C@@H]1CC[C@H]1[C@H]2CC[C@@]2(C)[C@@H](C3=CC(=O)OC3)CC[C@]12O` stands -0.173% [at 25.6 µM].

With `C=C[C@@H]1CN2CC[C@H]1C[C@H]2[C@H](O)c1ccnc2ccccc12`, the AC50 was 3.98 µM (active). Consider `O=[N+]([O-])c1cc(-c2ccc([As](=O)(O)O)cc2)ccc1[As](=O)(O)O`, for which the activity, negative = inhibition was 14% [at 11.4 µM]. Regarding `CC1(C)CCC2=C(O1)c1ccccc1C(=O)C2=O`, the AC50 is 15.8 µM (active). Consider `C=C1[C@@H](O)C2C=CC[C@H](C)C(=O)[C@@](C)(O)C=C[C@@H](OC(C)=O)[C@@]23C(=O)N[C@H](Cc2ccccc2)[C@@H]3[C@@H]1C` (stereo not given in full), for which the AC50 result is “inactive”.

In the case of `O=c1c2ccccc2c2ccccc2c(=O)n1-c1cc2c3ccccc3ccc2c2ccccc12`, the activity, negative = inhibition is 2.85% [at 11.4 µM]. Consider `CN1C(=O)c2ccccc2Sc2ccc(C(=O)N3CCC4(CC3)OCCO4)cc21`, for which the “activity, negative = inhibition” value was 13.9%. With `C[C@H](N)[C@H](O)c1ccc(O)c(O)c1`, the AC50 entry is “inactive”. For `CC(=O)N1CCC2(CC1)CC(=O)c1cc(OCC(=O)N3CCN(C)CC3)ccc1O2`, the “activity, negative = inhibition” value is -11.1%. Turning to `N[C@H](Cc1o[nH]c(=O)c1Cl)C(=O)O`, the AC50 is 0.158 µM (active).

Consider `COc1ccc(C(=O)c2c(C)n(CCN3CCOCC3)c3cc(I)ccc23)cc1`, for which the “activity, negative = inhibition” value was 6.13%. Still for that read-out and setting: under `NC(=NCCc1ccc(I)cc1)SCCCc1cnc[nH]1` stands 9.29%.

In the case of `Cc1ccc(C2CC(=O)C(C=NCCN3CCN(C(=O)Cc4ccccc4)CC3)=C(O)C2)cc1` (stereo not given), the “activity, negative = inhibition” value is -16.3%. For `CCOc1ccc2c(c1)C(C)=CC(C)(C)N2`, the AC50 was 2.51 µM (active). With `CC(C)C[C@H]1C(=O)N2CCC[C@@H]2[C@]2(O)O[C@](NC(=O)[C@@H]3C=C4c5cccc6[nH]c(Br)c(c56)C[C@H]4N(C)C3)(C(C)C)C(=O)N12`, the “activity, negative = inhibition” value was -2.92%. The same measure, in the same setting: under `C[C@]12CC[C@H]3c4ccc(O)cc4CC[C@@H]3[C@H]1CC[C@@H]2OC(=O)CCc1ccccc1` stands -5.32% [at 11.4 µM]. Regarding `COc1cc(CCN)c(OC)c(OC)c1`, the activity, negative = inhibition was 0.204% [at 11.4 µM].

In the case of `N#Cc1ccc(CN2CCCC3(CCN(C(=O)Oc4ccccc4)CC3)C2)cc1`, the “activity, negative = inhibition” value was -4.69%.

In the case of `CN1CCc2cc3c(cc2[C@@H]1O)OCO3`, the AC50 is 7.94 µM (active). `Cc1ccc(OP(=O)(Oc2ccc(C)cc2)N2C=Cc3ccccc3[C@H]2C#N)cc1`: the “activity, negative = inhibition” value is -6.26% [at 11.4 µM].

In the case of `C[N+]1(C)CCO[C@@](O)(c2ccc(-c3ccc([C@]4(O)C[N+](C)(C)CCO4)cc3)cc2)C1`, the “activity, negative = inhibition” value was -1.61%. On the same count and under the same terms, under `CC(C)NC(=O)N1CCC2(CC1)CCN(C(=O)Oc1ccccc1)CC2` stands -2.03%.

For the molecule `O[C@@H](c1cc(-c2ccccc2)nc2c1ccc1ccccc12)[C@@H]1CCCCN1`, the AC50 is 3.16 µM (active). In the case of `CC(C)(C)NC[C@H](O)c1cc(Cl)c(N)c(Cl)c1`, the activity, negative = inhibition was -17.1% [at 25.6 µM]. Consider `COC(=O)[C@@H]1[C@@H](O)[C@@]2(O)c3c(OC)cc(OC)cc3O[C@@]2(c2ccc(OC)cc2)[C@H]1c1ccccc1`, for which the activity, negative = inhibition is 18.2% [at 11.4 µM].

As for `NC[C@H](O)c1ccc(O)cc1`, the AC50 entry was “inactive”.

In the case of `Brc1c(NC2=NCCN2)ccc2nccnc12`, the “activity, negative = inhibition” value was -11.4%. `Clc1ccc(C2=CCC[C@H]3CC[C@@H]2N3)cn1`: the “activity, negative = inhibition” value was -1.47%. Consider `C[C@@H]1[C@@H](C)N1C[C@H](O)Cn1ccnc1[N+](=O)[O-]` (stereo not given in full), for which the “activity, negative = inhibition” value is 4.54% [at 11.4 µM]. Take `O=[As](O)(O)c1ccc(N=Nc2ccc(O)cc2)cc1`: the activity, negative = inhibition was 2.25% [at 11.4 µM].

As to `O=P(Nc1c(Cl)cccc1Cl)(c1ccccc1)c1nc2c(s1)CCCC2` (stereo not given), the “activity, negative = inhibition” value is -6.06%. Regarding `NC(=O)c1ccc(-c2nc(-c3ccc4c(c3)OCO4)c(-c3ccccn3)[nH]2)cc1`, the AC50 was 12.6 µM (active). Regarding `C[C@H](N[C@@H](C)CCc1ccccc1)[C@H](O)c1ccc(O)cc1`, the AC50 was 2 µM (active). On to `CC(Oc1ccc(-c2ccccc2)cc1)C(=O)O` (stereo not given), for which the “activity, negative = inhibition” value is -18.2%. For `O=C(Nc1ccc(F)cc1F)c1cccnc1Oc1cccc(C(F)(F)F)c1`, the “activity, negative = inhibition” value was 9.56%. With `CC(C)NC(=O)N1CCCC2(CCN(C(=O)Oc3ccccc3)CC2)C1`, the “activity, negative = inhibition” value is 0.403%.

As for `C[C@@H]1O[C@@H](O[C@H]2C[C@@H](O)[C@@]3(CO)[C@H]4[C@H](O)C[C@]5(C)[C@@H](C6=CC(=O)OC6)CC[C@]5(O)[C@H]4CC[C@@]3(O)C2)[C@@H](O)[C@H](O)[C@H]1O`, the activity, negative = inhibition was -4.25% [at 11.4 µM].

On to `Oc1ccc(CCNCc2cc3c(cc2Br)OCO3)cc1`, for which the AC50 is 0.316 µM (active). The same measure, in the same setting: under `CN1[C@@H](CC(=O)c2ccccc2)CCC[C@@H]1C[C@@H](O)c1ccccc1` stands 0.0794 µM (active). For `C=C1C(O)(c2ccccc2)C2CC[N+]1(C)CC2` (stereo not given), the “activity, negative = inhibition” value is -29.7%. Turning to `c1ccc(CN2CCC3(CCc4ccccc43)CC2)cc1`, the AC50 was 0.00631 µM (active). Take `COc1ccc(OC)c([C@H](O)[C@H](C)N)c1`: the activity, negative = inhibition is -12.7% [at 25.6 µM].

Consider `NC(=O)COc1c(F)cc(SCCNS(=O)(=O)c2ccccc2)cc1F`, for which the “activity, negative = inhibition” value was 1.88%. `Cc1ccccc1-n1c(O)c(C=Nc2ccc(N(C)C)cc2)c(=O)[nH]c1=O`: the “activity, negative = inhibition” value is -6.05%. On the same count and under the same terms, under `C[N+](C)(C)[C@H](Cc1c[nH]c(=S)[nH]1)C(=O)O` stands -8.35% [at 11.4 µM].
